# According to PubChem BioAssay:
# Where “and” joins values, the source holds several entries; their conditions need not be identical. Equal entries are not always repeated. Calls of active or inactive are those of the source. No rule for the calls is given here.
# Test system: Aerobactin synthetase IucA (Klebsiella pneumoniae hvKP1)
# Test: IucA enzyme inhibition, primary screen, biochemical, Spectrum library (AID 1346200);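 also: 100% = wells without compound and 0% = wells lacking enzyme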
# Details: malachite green pyrophosphate, A620, at 8 µM, stronger effect = lower value
row,Compound,activity remaining
1,C[n+]1ccccc1/C=N/O,117% (inactive)
2,O=c1ccc2ccc(O)cc2o1,94.5% (inactive)
3,Oc1cc(O)c2c(c1)O[C@H](c1cc(O)c(O)c(O)c1)[C@H](O)C2,116% (inactive)
4,CC(=O)O[C@H]1C[C@@H](OC(C)=O)C(C)(C)C2CC(=O)[C@]3(C)C(CC[C@@]4(C)[C@H](c5ccoc5)OC(=O)[C@H]5O[C@]543)[C@]21C (stereo partly specified),107% (inactive)
5,CC(C)NCC(O)COc1ccc(CC(N)=O)cc1 (stereo unspecified),117% (inactive)
6,O=C1CC(c2ccc(O)c(O)c2)Oc2cc(O)cc(O)c21 (stereo unspecified),109% (inactive)
7,C[C@]12CCC(=O)C=C1CCC1C2[C@@H](O)C[C@@]2(C)C1CC[C@]2(O)C(=O)COC(=O)CCC(=O)O (stereo partly specified),123% (inactive)
8,Nc1ccc(C(=O)Oc2ccccc2)c(O)c1,114% (inactive)
9,COC(=O)Nc1nc2ccc(S(=O)c3ccccc3)cc2[nH]1 (stereo unspecified),110% (inactive)
10,Cc1cc(C(C)(C)CC(C)(C)C)ccc1OCCOCC[N+](C)(C)Cc1ccccc1,118% (inactive)
11,N[C@@H]1[C@@H](O[C@@H]2O[C@H](C(=O)O)[C@@H](O)[C@H](O)[C@H]2O)[C@@H](O)[C@@H](CO)O[C@@H]1O,100% (inactive)
12,CC(=O)OCC[N+](C)(C)C,118% (inactive)
13,Oc1c(I)cc(Cl)c2cccnc12,126% (inactive)
14,CCC(c1ccc(O)cc1)C(CC)c1ccc(O)cc1 (stereo unspecified),121% (inactive)
15,C=C(C)[C@H]1COc2cc3oc(=O)ccc3cc2O1,118% (inactive)
16,CC12CCCC(O)(C1)C1CC(C)(C)C1CC2 (stereo unspecified),91.8% (inactive)
17,COc1cc(O)c(C(=O)O)c(O)c1,102% (inactive)
18,Nc1nc(/C(=C/CC(=O)O)C(=O)N[C@@H]2C(=O)N3C(C(=O)O)=CCS[C@H]23)cs1,117% (inactive)

row,Compound,activity remaining
1,C#C[C@]1(O)CCC2C3CCc4cc(OC)ccc4C3CC[C@@]21C (stereo partly specified),116% (inactive)
2,CC(=O)OCC(=O)[C@@]1(O)CCC2C3C[C@H](C)C4=CC(=O)C=CC4(C)C3[C@@H](O)CC21C (stereo partly specified),93.6% (inactive)
3,CC1(C)O[C@@H]2CC3C4C[C@H](F)C5=CC(=O)C=CC5(C)C4C(O)CC3(C)[C@]2(C(=O)CO)O1 (stereo partly specified),111% (inactive)
4,COc1c2ccccc2nc2occc12,115% (inactive)
5,O=c1cc(-c2ccccc2)oc2cc(O)cc(O)c12,118% (inactive) and 119% (inactive)
6,CC(=O)O[C@H]1CC[C@]2(C)C3CC(=O)[C@]4(C)C(C(C)=O)=CCC4C3CC[C@H]2C1 (stereo partly specified),101% (inactive)
7,CC(=O)O[C@H]1CC[C@@]2(C)C(C[C@@H](OC(C)=O)[C@]3(C)C2CC[C@@]2(C)[C@H](c4ccoc4)OC(=O)[C@H]4O[C@]423)C1(C)C (stereo partly specified),82.9% (inactive)
8,CC(=O)O[C@@H]1CC2C(C)(C)[C@H](O)C[C@H](O)[C@]2(C)C2CC[C@@]3(C)C(=CC(=O)O[C@H]3c3ccoc3)[C@@]21C (stereo partly specified),102% (inactive)
9,C=CCSCC=C,109% (inactive)
10,CN(N=O)C(=O)N[C@@H]1[C@@H](O)[C@H](O)[C@@H](CO)O[C@@H]1O,112% (inactive)
11,CCCCC(CC)CN=C(N)NC(N)=NCCCCCCN=C(N)NC(N)=NCC(CC)CCCC (stereo unspecified),98.4% (inactive)
12,COc1ccc2c(c1)OCC(Cc1ccc(OC)c(OC(C)=O)c1)C2=O (stereo unspecified),113% (inactive)
13,CC[C@@H]1OC(=O)C[C@@H](O)[C@H](C)[C@@H](O[C@@H]2O[C@H](C)[C@@H](O)[C@H](N(C)C)[C@H]2O)[C@@H](CCN2C[C@H](C)C[C@H](C)C2)C[C@@H](C)C(=O)/C=C/C(C)=C\[C@@H]1CO[C@@H]1O[C@H](C)[C@@H](O)[C@@H](OC)[C@H]1OC,112% (inactive)
14,CCN(CC)Cc1ccc(Nc2ccnc3cc(Cl)ccc23)cc1O,102% (inactive)
15,Nc1nc2c(c(=O)[nH]1)NC(CNc1ccc(C(=O)N[C@H](CCC(=O)O)C(=O)O)cc1)=CN2,102% (inactive)
16,CC(=O)Oc1ccc2c(c1OC(C)=O)OCC1(O)Cc3c(cc(OC(C)=O)c(OC(C)=O)c3OC(C)=O)C21 (stereo unspecified),111% (inactive)
17,CC(=O)N=c1sc(S(N)(=O)=O)nn1C,86.3% (inactive)
18,C[C@H](CC(=O)C1OC1(C)C)[C@H]1C(=O)C[C@@]2(C)C3=CCC4C(C)(C)[C@@H](O[C@@H]5OC[C@@H](O)[C@H](O)[C@H]5O)CC[C@@]45C[C@@]35[C@@H](O)C[C@]12C (stereo partly specified),91.8% (inactive)
